Measured values as given in PubChem BioAssay (EPA / NIEHS).
Calls of active or inactive are those of the source. How the source made its calls: active means hit-call score of the fitted dose curve at least 0.9, where 1 is the maximum; inactive means score below 0.9.

Assays:
[1] = ATG_CRE_CIS: Attagene CIS-FACTORIAL HepG2 Assay for human cAMP Responsive Element (CRE) binding protein 3 (AID 2282926); conditions: HepG2 CRE cis-reporter, Attagene multiplexed mRNA; actives raise or lower the signal
In short: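 Readout: fluorescently labelled reporter transcripts resolved by capillary electrophoresis after RT-PCR, taken 24 h post-dosing in transfected HepG2. Endogenous transcription factor activity drives each cis-element reporter; gain or loss of signal fitted relative to DMSO control.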

[2] = target: CCAAT/enhancer-binding protein beta (Homo sapiens) (UniProt P17676); assay: ATG_C_EBP_CIS: Attagene CIS-FACTORIAL HepG2 Assay for human CCAAT/Enhancer Binding Protein (C/EBP) beta (AID 2282927); conditions: HepG2 Attagene cis-factorial transcription factor reporter; actives raise or lower the signal
CCAAT/enhancer-binding protein beta (Homo sapiens), sequence (P17676 whole entry, looked up, the tested form may be a part): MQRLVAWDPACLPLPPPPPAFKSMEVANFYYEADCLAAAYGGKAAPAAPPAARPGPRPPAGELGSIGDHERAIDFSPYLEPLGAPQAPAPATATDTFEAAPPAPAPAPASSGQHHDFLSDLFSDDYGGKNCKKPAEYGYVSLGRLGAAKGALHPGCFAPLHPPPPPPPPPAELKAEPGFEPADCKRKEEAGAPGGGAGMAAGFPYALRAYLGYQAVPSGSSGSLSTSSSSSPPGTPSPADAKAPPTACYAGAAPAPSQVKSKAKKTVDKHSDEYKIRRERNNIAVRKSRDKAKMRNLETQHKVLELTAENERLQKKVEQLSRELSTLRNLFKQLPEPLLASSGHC
In short: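 Chemical-treated HepG2 cells (24 h) bearing cis-regulated reporter constructs were processed for total RNA, then reverse transcription, PCR amplification, fluorescent primer extension and fragment analysis; gain- and loss-of-signal were fitted against DMSO.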

[3] = ATG_CMV_CIS: Attagene CIS-FACTORIAL HepG2 Assay for human CMV (Internal Marker) (AID 2282928); conditions: HepG2 CMV promoter reporter, transcription factor profiling; actives raise or lower the signal;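 further: endpoint acts as a background internal control marker rather than a target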
In short: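 Fluorescence intensity of RT-PCR-derived reporter fragments, resolved by capillary electrophoresis, gives the signal. HepG2 liver cells bearing transfected cis-element reporters were treated 24 h; activity in either direction was fit relative to DMSO-treated controls.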

[4] = ATG_DR4_LXR_CIS: Attagene CIS-FACTORIAL HepG2 Assay for human Liver X Receptor (LXR), DR4 submotif (AID 2282929); conditions: HepG2 Attagene DR4 cis-reporter, mRNA transcription; actives raise or lower the signal
In short: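 HepG2, transient MRTU transfection, cis-element (DR4) promoter; 24 h compound exposure; total RNA → oligo(dT) RT → PCR → 6-FAM primer extension → HpaI cut → CE. Gain/loss vs DMSO, bidirectional fit.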

[5] = target: Aryl hydrocarbon receptor (Homo sapiens) (UniProt P35869); assay: ATG_Ahr_CIS: Attagene CIS-FACTORIAL HepG2 Assay for human Aryl Hydrocarbon Receptor (Ahr) (AID 2282930); conditions: HepG2 AhR cis-factorial reporter transcription; actives raise or lower the signal
Aryl hydrocarbon receptor (Homo sapiens), sequence (P35869 whole entry, looked up): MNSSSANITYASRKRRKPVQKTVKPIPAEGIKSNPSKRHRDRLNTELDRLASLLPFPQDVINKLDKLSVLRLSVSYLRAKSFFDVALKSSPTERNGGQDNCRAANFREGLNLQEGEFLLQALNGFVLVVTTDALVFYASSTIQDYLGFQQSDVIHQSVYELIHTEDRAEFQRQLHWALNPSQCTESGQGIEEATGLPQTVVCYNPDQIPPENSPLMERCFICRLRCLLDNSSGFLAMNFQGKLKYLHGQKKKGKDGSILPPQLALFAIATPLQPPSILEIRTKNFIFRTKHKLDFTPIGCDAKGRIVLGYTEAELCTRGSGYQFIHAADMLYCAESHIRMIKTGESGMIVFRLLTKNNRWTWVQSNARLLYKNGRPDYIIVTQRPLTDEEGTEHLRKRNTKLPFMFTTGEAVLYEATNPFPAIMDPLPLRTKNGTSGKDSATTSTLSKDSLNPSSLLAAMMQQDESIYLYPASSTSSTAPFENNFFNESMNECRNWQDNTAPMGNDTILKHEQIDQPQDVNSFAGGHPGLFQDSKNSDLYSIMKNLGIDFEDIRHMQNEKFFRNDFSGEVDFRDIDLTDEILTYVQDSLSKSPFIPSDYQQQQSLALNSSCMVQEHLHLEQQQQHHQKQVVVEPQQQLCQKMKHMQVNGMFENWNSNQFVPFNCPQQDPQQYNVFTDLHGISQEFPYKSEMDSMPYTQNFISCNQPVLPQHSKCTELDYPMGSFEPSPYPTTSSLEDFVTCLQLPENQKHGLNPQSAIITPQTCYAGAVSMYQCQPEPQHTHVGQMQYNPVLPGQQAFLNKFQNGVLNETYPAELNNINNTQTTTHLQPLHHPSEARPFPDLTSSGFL
In short: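 Following 24 h of chemical dosing, transfected HepG2 liver cells with cis-driven reporter units were lysed for RNA; reporter mRNA was quantified via RT-PCR and capillary electrophoresis, and responses fitted bidirectionally from DMSO.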

| Structure (SMILES) | outcome [1] | outcome [2] | outcome [3] | outcome [4] | outcome [5] | AC50 [1] | AC50 [2] | AC50 [3] | AC50 [4] | AC50 [5] |
| --- | --- | --- | --- | --- | --- | --- | --- | --- | --- | --- |
| COc1ccc(C=O)cc1 | inactive | inactive | inactive | inactive | inactive |  |  |  |  |  |
| CNC | inactive | inactive | inactive | inactive | inactive |  |  |  |  |  |
| ClCc1cccnc1 |  | inactive | inactive | inactive | inactive | 57 µM (active) |  |  |  |  |
| CC(C)(c1ccc(OCC2CO2)cc1)c1ccc(OCC2CO2)cc1 (stereo not given) |  |  |  |  | inactive | 36 µM (active) | 51.6 µM (active) | 49.2 µM (active) | 25.9 µM (active) |  |
| O=[N+]([O-])c1ccc(O)c([N+](=O)[O-])c1 | inactive | inactive | inactive | inactive | inactive |  |  |  |  |  |
| N#CCc1ccc(Cl)cc1 | inactive | inactive | inactive | inactive | inactive |  |  |  |  |  |
| CC(C)C1CCC(Cc2ccc(Cl)cc2)C1(O)Cn1cncn1 (stereo not given) | inactive | inactive | inactive |  |  |  |  |  | 18.1 µM (active) | 3.08 µM (active) |
| Nc1cccc(Cl)c1 | inactive | inactive | inactive | inactive | inactive |  |  |  |  |  |
| Nc1cccc2ccccc12 | inactive | inactive | inactive |  |  |  |  |  | 154 µM (active) | 5.16 µM (active) |
| O=CC=O | inactive | inactive | inactive | inactive | inactive |  |  |  |  |  |
| COc1ccc(OC)c(C=O)c1 | inactive | inactive | inactive | inactive | inactive |  |  |  |  |  |
| CCCCOCCOC(C)=O | inactive | inactive | inactive | inactive | inactive |  |  |  |  |  |
| O=C/C=C/c1ccccc1 | inactive | inactive | inactive | inactive | inactive |  |  |  |  |  |
| O=[N+]([O-])c1c(Cl)c(Cl)cc(Cl)c1Cl | inactive | inactive |  | inactive | inactive |  |  | 45.3 µM (active) |  |  |
| Cc1cc(=O)[nH]o1 | inactive | inactive | inactive | inactive | inactive |  |  |  |  |  |
| CCOP(=S)(OCC)SCCS(=O)(=O)CC | inactive | inactive | inactive | inactive | inactive |  |  |  |  |  |
| O=Cc1cccc(Oc2ccccc2)c1 | inactive | inactive | inactive | inactive | inactive |  |  |  |  |  |
| C=CCc1ccc(OC)cc1 | inactive | inactive | inactive | inactive | inactive |  |  |  |  |  |

| Structure (SMILES) | outcome [1] | outcome [2] | outcome [3] | outcome [4] | outcome [5] | AC50 [1] | AC50 [2] | AC50 [3] | AC50 [4] | AC50 [5] |
| --- | --- | --- | --- | --- | --- | --- | --- | --- | --- | --- |
| CC1(C)CCC(Cc2ccc(Cl)cc2)C1(O)Cn1cncn1 (stereo not given) | inactive | inactive | inactive |  |  |  |  |  | 56.7 µM (active) | 4.7 µM (active) |
| Nc1ccc(-c2ccc(N)c(Cl)c2)cc1Cl | inactive | inactive |  | inactive |  |  |  | 2.15 µM (active) |  | 6.23 µM (active) |
| C1CCC(NC2CCCCC2)CC1 | inactive | inactive | inactive | inactive | inactive |  |  |  |  |  |
| ClCc1ccccn1 |  | inactive | inactive | inactive |  | 67.5 µM (active) |  |  |  | 76 µM (active) |
| C[C@H]1CCCC(=O)CCC/C=C/c2cc(O)cc(O)c2C(=O)O1 | inactive | inactive |  | inactive |  |  |  | 31.1 µM (active) |  | 22.5 µM (active) |
| CC(C)OC(=O)Nc1ccccc1 | inactive | inactive | inactive | inactive | inactive |  |  |  |  |  |
| Oc1c(I)cc(I)cc1I | inactive | inactive |  | inactive |  |  |  | 49.3 µM (active) |  | 34.5 µM (active) |
| Oc1ccc(-c2ccccc2)cc1 | inactive | inactive |  | inactive | inactive |  |  | 44.9 µM (active) |  |  |
| N#CCCO | inactive | inactive | inactive | inactive | inactive |  |  |  |  |  |
| CN(C)P(=O)(N(C)C)N(C)C | inactive | inactive | inactive | inactive | inactive |  |  |  |  |  |
| Nc1ccc(Cl)cc1C(=O)c1ccccc1 | inactive | inactive | inactive |  | inactive |  |  |  | 49.5 µM (active) |  |
| COc1cc(OC)nc(NC(=O)NS(=O)(=O)c2ncccc2C(=O)N(C)C)n1 | inactive | inactive | inactive | inactive | inactive |  |  |  |  |  |
| COP(=O)(OC)O/C(=C\Cl)c1cc(Cl)c(Cl)cc1Cl | inactive | inactive | inactive |  | inactive |  |  |  | 58.2 µM (active) |  |
| CC(C#N)CCC#N (stereo not given) | inactive | inactive | inactive | inactive | inactive |  |  |  |  |  |
| [O-][Cl+2]([O-])O | inactive | inactive | inactive | inactive | inactive |  |  |  |  |  |
| Cc1cc(Cl)ccc1O[C@H](C)C(=O)O | inactive | inactive | inactive | inactive | inactive |  |  |  |  |  |
| CC(=O)C=C(C)C | inactive | inactive | inactive | inactive | inactive |  |  |  |  |  |
